Bioassay records: PubChem, several laboratories
NR0B1 inh = inhibits human nuclear receptor DAX1; HEK293 Gal4-DAX1 luciferase reporter, luminescence; 340,000 tested, 0.99% active; P51843; inhibition, % at 6.75 µM;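 active = inhibition above the mean over all tested compounds plus 3 SD, cut at about 4.2% in these data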;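 note: inhibition shows as a rise in luminescence from relieved DAX1 repression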
HSF-1 act = increases HSF-1 driven luciferase reporter signal. NIH3T3-HGL HSF-1 luciferase reporter, MG132, 8 h; 100% = twice DMSO control signal. activation, % at 9 µM. 300,000 tested, 1.7% active. AID 504408;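 active = mean replicate activation of at least 50% with a set share of replicates each reaching 50%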
FXN GAA850 act = frataxin GAA850 promoter activation. 360,000 tested, 0.56% active. AID 540364. activation, % at 6 µM. HEK293 lucGAA850 FXN promoter luciferase reporter, 24 h; percent of 10 µM SAHA response;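 active = activation above the average of all compounds screened plus 3 SD, cutoff fixed separately per campaign, cut at about 7.5% in these data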
AHR act = activates the human aryl hydrocarbon receptor | P35869 | AHR-responsive luciferase reporter cells, luminescence | 320,000 tested, 2.5% active | activation, % at 5 µM | AID 2796; in the data active = activation above about 47%
Target sequence (P35869 whole entry, looked up): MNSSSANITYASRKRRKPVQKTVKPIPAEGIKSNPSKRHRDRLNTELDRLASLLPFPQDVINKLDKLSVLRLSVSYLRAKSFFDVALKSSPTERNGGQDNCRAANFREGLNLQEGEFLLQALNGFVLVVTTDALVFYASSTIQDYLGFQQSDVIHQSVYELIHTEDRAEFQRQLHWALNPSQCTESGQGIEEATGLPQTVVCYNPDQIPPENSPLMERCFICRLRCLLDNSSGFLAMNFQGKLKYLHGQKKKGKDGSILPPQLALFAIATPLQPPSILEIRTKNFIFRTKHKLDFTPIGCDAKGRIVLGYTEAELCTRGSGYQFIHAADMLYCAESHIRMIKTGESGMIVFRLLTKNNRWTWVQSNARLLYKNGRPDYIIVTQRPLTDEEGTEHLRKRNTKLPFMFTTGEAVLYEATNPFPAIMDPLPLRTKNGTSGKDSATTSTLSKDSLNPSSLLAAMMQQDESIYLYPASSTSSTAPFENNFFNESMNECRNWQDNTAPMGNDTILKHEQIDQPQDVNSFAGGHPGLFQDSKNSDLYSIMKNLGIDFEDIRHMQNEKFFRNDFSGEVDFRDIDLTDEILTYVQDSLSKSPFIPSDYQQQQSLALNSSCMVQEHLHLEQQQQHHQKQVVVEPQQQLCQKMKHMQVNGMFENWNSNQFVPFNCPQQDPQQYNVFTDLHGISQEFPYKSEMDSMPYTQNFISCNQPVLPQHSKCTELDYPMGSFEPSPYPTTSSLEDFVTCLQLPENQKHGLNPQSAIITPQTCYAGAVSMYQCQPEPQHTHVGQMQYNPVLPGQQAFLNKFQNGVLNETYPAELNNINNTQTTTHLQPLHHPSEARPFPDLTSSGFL
HSP90 refold inh = HSP90 refolding inhibition in rabbit reticulocyte lysate | luciferase refolding luminescence, 3 h | AID 1789 | 290,000 tested, 0.91% active | inhibition, % at 5.6 µM;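 active = inhibition above the screen-wide mean plus 3 SD, computed separately per campaign, cut at about 16% in these data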;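 note: inhibitors lower the luminescence because luciferase stays unfolded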
HSF1 inhib = HSF1 inhibition. AID 2098. 300,000 tested, 0.77% active. activity change, negative = inhibition, % at 7.5 µM (by protocol). NIH3T3-HGL HSE-luciferase, MG132-induced, luminescence 8 h; hits give low values;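 active = more than half of replicate wells show activity change below -50%, luminescence cut by over half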;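 note: luciferase reports HSF-1 transcriptional activity via heat shock element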
Of the large screens only hits and unclear results are named; the others gave an inactive call. Most compounds without a hit are left out; they make up all but 5.9% or so of the library.

CC(C)Nc1nc(Cl)nc(N(C#N)CN2C(=O)c3ccccc3S2(=O)=O)n1	HSF-1 act 118
O=c1[nH]c(Cc2cccc(C(F)(F)F)c2)nc2ccccc12	none
O=C(CCCN1C(=O)C(=Cc2ccc3c(c2)OCO3)SC1=S)Nc1ccc(C(=O)O)c(O)c1	none (no result: NR0B1 inh, HSF-1 act, AHR act, HSP90 refold inh, HSF1 inhib)
Cn1c(=O)c2cc(NC(=S)NC3CCCCC3)ccc2n1Cc1ccc(Cl)cc1	none (no result: NR0B1 inh, HSF-1 act, AHR act, HSP90 refold inh, HSF1 inhib)
O=S(=O)(c1ccc(F)cc1)n1cnc2ccccc21	none
O=C(Nc1nc2ccccc2s1)c1ccc([N+](=O)[O-])o1	none
CN(CC(=O)Nc1ccc(N2CCOCC2)cc1)Cc1c(O)ccc2ccccc12	HSF-1 act 198
N#Cc1ccc(OCC(=O)NCCCn2ccnc2)cc1	none (no result: HSF-1 act, HSP90 refold inh, HSF1 inhib)
O=C(c1ccccc1)c1cc2ccccc2oc1=O	AHR act 49
Cc1ccc2[nH]c(O)c(N=O)c2c1	NR0B1 inh 4.9
CC(Oc1ccc(Cl)cc1)C(=O)/C=C/N(C)C (stereo unspecified)	HSF-1 act 54.0
COc1ccc(C=NNc2ccc(S(=O)(=O)Nc3ccccc3C(=O)O)cc2[N+](=O)[O-])c(OC)c1	none (no result: HSF-1 act, HSP90 refold inh, HSF1 inhib)
CCOc1cccc(-c2c(C(=O)N/N=C(\C)c3cccnc3)nnn2-c2nonc2N)c1	AHR act 59.7
Cc1ccc(NC(=O)/C(C#N)=C/c2cccs2)c(C)c1	HSF-1 act 53
O=C(/C=C/c1ccc(Br)cc1)NC(=O)c1ccccc1O	HSF-1 act 161
Cn1c(N)c(C(=O)/C=C/c2ccccc2)c(=O)[nH]c1=O	AHR act 47
O=C(c1ccccc1)c1ccccc1N/C=C/c1nnnn1-c1ccccc1	none
COC(=O)C1=C(C)NC2=C(C(=O)CCC2)C1c1cn(Cc2ccc(Cl)cc2Cl)nc1-c1ccccc1 (stereo unspecified)	none
Cc1cccc(OCC(=O)N/N=C/c2cn[nH]c2-c2ccc(Cl)c(Cl)c2)c1	AHR act 47
Cc1nn(-c2ccccn2)c2c1-c1nc(N)ncc1CC2	AHR act 63
O=C(O)CCCC(=O)Nc1ccc(Oc2ncnc3cc(Cl)ccc23)nc1	NR0B1 inh 5.9
Cc1ccc(C(=O)O/N=C(\N)c2ccc(Br)cc2)cc1C	none
CN(c1ccc(C(=O)NCc2ccccn2)cc1)S(=O)(=O)c1ccc(Cl)cc1	none
Cc1ccc(NC(=O)NC(=O)CN2CCN(c3ccc(O)cc3)CC2)c(C)c1	HSF1 inhib -66
CCOc1ccc(NC(=O)C2CCCN(c3cnccn3)C2)cc1 (stereo unspecified)	AHR act 64
O=C(Oc1cc(=O)oc2ccccc12)c1ccccc1	none
CCOC(=O)N1CCN(C(=O)c2ccc3c(=O)n(-c4ccc(OC)cc4OC)c(=S)[nH]c3c2)CC1	none
CCC(Sc1nc(C)cc(C)n1)C(=O)NC1=NN=C(c2ccc(C)cc2)CS1 (stereo unspecified)	HSF1 inhib -74
COc1ccc(OC)c(NC(=O)c2ccc(NC3=NC4CS(=O)(=O)CC4S3)cc2)c1 (stereo unspecified)	none
COc1ccccc1NC(=S)NC(=O)Cc1ccccc1	none (no result: NR0B1 inh, HSP90 refold inh)
CCOC(=O)c1c(NC(=O)COc2ccccc2C#N)sc2c1CC(C)(C)NC2(C)C	HSF1 inhib -53
C#CCOCCOCCOCCNc1nc(N2CCN(C(=O)[C@H](CCCCN)n3cc(C(N)CO)nn3)CC2)nc(N2CCN(C(=O)[C@H](CCC(=O)O)n3cc(C(N)Cc4ccc(O)cc4)nn3)CC2)n1 (stereo partly specified)	none (no result: NR0B1 inh, FXN GAA850 act, AHR act, HSP90 refold inh)
CSc1ccc(/C=N/NC(=O)c2cccs2)cc1	none (no result: NR0B1 inh)
COc1ccc(-c2nc3ccc(N4CCN(C)CC4)cc3c(=O)[nH]2)cc1	NR0B1 inh 5.0, AHR act 56
Cn1cccc1C(=O)NCCc1ccc(Cl)cc1	none
Cc1ccc(/C=N/NC(=O)c2cccc(S(=O)(=O)Nc3ccccc3Cl)c2)s1	AHR act 53
CC(C)C(=O)N1CCN(c2ccc(NC(=O)c3ccc([N+](=O)[O-])o3)cc2)CC1	HSF-1 act inconclusive
O=S(=O)(Nc1ccc2c(c1)OCCO2)c1cccs1	HSF1 inhib -63
O=[N+]([O-])c1cccc(/C=N/n2c(-c3cccnc3)n[nH]c2=S)c1	none
Clc1cccc(-c2nc(NCCN3CCOCC3)c3ccccc3n2)c1	none
COc1ccc(C)cc1NC(=O)C(OC(=O)c1ccc([N+](=O)[O-])o1)c1ccccc1 (stereo unspecified)	AHR act 47
COc1ccc(/C=N/NC(=S)Nc2cc(C(F)(F)F)ccc2Cl)cc1	AHR act 54.3 (no result: NR0B1 inh)
CCCN(CCC)CCNC(=O)C1CCCN(S(=O)(=O)c2ccc3c(c2)oc(=O)n3C)C1 (stereo unspecified)	none
CCNc1ccc(Br)cc(C(=O)/C=C/c2c(Cl)cccc2Cl)c1=O	HSF-1 act 72.7
Cc1ccccc1-c1nnc(-c2ccc(Cl)cc2)o1	AHR act 54 (no result: HSF-1 act, HSF1 inhib)
Cc1sc2ncnc(N3CCC(C(=O)N4CC(C)SC4=Nc4ccc(Cl)cc4)CC3)c2c1C (stereo unspecified)	none (no result: HSF-1 act, AHR act, HSP90 refold inh, HSF1 inhib)
CCC(NC(=O)/C(=C\c1ccc2c(c1)OCO2)NC(C)=O)C(=O)O (stereo unspecified)	HSF-1 act 59.3
COc1c(S(=O)(=O)N2CCN(C(=O)c3ccco3)CC2)ccc(Cl)c1Cl	none
CCOC(=O)Cc1nnc2c(Nc3ccccc3F)nc3nonc3n12	HSF1 inhib -74
OC(COc1ccc(Cl)cc1Cl)Cn1ccnc1 (stereo unspecified)	AHR act 47.3
C/C(=N\Nc1ncc(Cl)cc1Cl)c1ccc(OC(F)F)cc1	AHR act 63
Cc1ccc2[nH]c(O)c(N=Nc3ccccc3C)c2c1	HSF1 inhib -63
Cc1ccc(OCc2nc(C#N)c(NCc3ccco3)o2)cc1	none
COc1ccccc1C(=O)CSc1nnc(-c2ccco2)o1	HSF-1 act 68.9
COCCOc1ccc(C(F)(F)F)cc1NC(=O)c1ccc(F)cc1	AHR act 54
CCCn1nnnc1NCc1ccc(N(CC)CC)cc1	none
COC(=O)c1sccc1NC(=O)CSCCc1ccccn1	none
COC(=O)c1ccccc1NC(=O)C/C(C)=N/NC(=O)Cc1ccc(Cl)cc1	none
CC1CCCC(C)N1C(=O)CSc1nnc(-c2ccco2)n1C (stereo unspecified)	none (no result: HSF-1 act, HSP90 refold inh, HSF1 inhib)
O=C(Nc1ccccc1Cl)Oc1ccc(Cl)cc1Cl	AHR act 50
O=C(c1cccc(NS(=O)(=O)c2cccc(F)c2)c1)N1CCCC1	none (no result: AHR act)
Cn1nc(C(C)(C)C)cc1C(=O)N1CCCCC1c1cc(C(=O)Nc2cccc(C#N)c2)no1 (stereo unspecified)	none (no result: NR0B1 inh, HSF-1 act, AHR act, HSP90 refold inh, HSF1 inhib)
O=C(CSc1nnc(COc2ccc(Cl)cc2)o1)Nc1ccc(N2CCOCC2)cc1	none (no result: HSF-1 act, AHR act, HSP90 refold inh, HSF1 inhib)
O=S1(=O)CCN(Cc2csc(-c3cccs3)n2)CC1	none
CC1CC(C)CN(Cc2nc(N)nc(Nc3ccc4ccccc4c3)n2)C1 (stereo unspecified)	none
O=C(Nc1cccc2ccccc12)/C(Cl)=C/c1ccccc1	AHR act 68
COc1ccc(-c2[nH]c(-c3ccc(C)cc3)nc2SCC(=O)Nc2nccs2)cc1	AHR act 55.4
COCc1cc(C)nc2sc(C(=O)Nc3ccc(OC)cc3)c(N)c12	none
N#Cc1c(C(F)(F)F)cc(-c2ccccc2)nc1SCCN1CCOCC1	AHR act 55.4 (no result: HSF-1 act, HSF1 inhib)
O=C(Nc1ccccc1C(=O)N/N=C/c1ccccc1)c1ccco1	AHR act 47.5
O=C(Nc1ccc(Cl)cc1)Nc1nc(-c2ccccc2O)cs1	none
